Sampled rows, rich in hits. Any-hit rate of the full collection: about 8.8%.
HT1080-NT tox: kills 2HG-producing HT-1080-NT fibrosarcoma cells; HT-1080-NT fibrosarcoma viability, CellTiter-Glo ATP luminescence, 48 h; Potency, µM (highest dose often 46.1 µM), inactives show top-dose activity, negative = less viability, hits mostly cytotoxic; 360,000 compounds, 1.6% hits;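 note: NT is the 2HG producing partner of a matched IDH1 knockdown line; potency is the fitted concentration of half-maximal effect; 0% = DMSO-treated cells and -100% = media-only wells without cells; nearly all actives have a fitted effect of over 55% in size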
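Fibrosarcoma NT cells, 750 per well in 5% FBS RPMI, were exposed to compound for 48 hours. Viability: CellTiter-Glo luminescence.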
KB-3-1 cytotox: kills parental KB-3-1 adenocarcinoma cells | 400,000 compounds, 1.4% hits | Potency, µM (top dose mostly 46.1 µM), most hits filed as cytotoxic | KB-3-1 viability, CellTiter-Glo ATP luminescence, 72 h; note: potency is the fitted concentration of half-maximal effect; nearly all actives have a fitted effect of over 60% in size
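KB-3-1 parental drug-naive adenocarcinoma cells in DMEM/10% FBS, incubated 72 h at 37 C with pin-transferred compounds across a concentration series. Viability by CellTiter-Glo luminescence; concentration-response curves fitted after normalization.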
HT1080 IDH1KD tx: toxicity to HT-1080 IDH1 knockdown cells (counter line). 360,000 compounds, 2% hits. Potency, µM (doses to about 46.1 µM), for the others: at the top dose activity, negative = toxicity, most hits filed as cytotoxic. AID 686971. HT-1080 IDH1 knockdown viability, ATP luminescence, 48 h;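 note: potency is the fitted concentration of half-maximal effect; 0% = DMSO wells and -100% = cell-free medium wells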
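HT-1080-IDH1KD cells (IDH1 knocked down), 750/well in RPMI with 5% FBS, treated with compound 48 h at 37 degrees C. Viability by CellTiter-Glo luminescence, normalised to DMSO and no-cell wells; concentration-response curves classed.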
IL1B secr inh: blocks inflammasome-driven IL-1 beta release; THP-1 LPS/ATP IL-1B secretion, AlphaLISA, 16 h; hits give low values; activity change, % at 57.5 µM; 360,000 compounds, 4.7% hits; in the data active = activity change below about -50%; inconclusive = mostly about -30% to -49%
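Secreted IL-1B measured by AlphaLISA bead assay after 16 h compound exposure of THP-1 cells; compounds (final up to 57.5 uM) added 1 h before LPS (250 ng/mL) and ATP (1.25 mM) stimulation; lower signal means less secretion.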
KB-V1 cytotox: kills drug-selected multidrug resistant KB-V1 cells. KB-V1 MDR cells viability, CellTiter-Glo, 72 h. Potency, µM (top dose mostly 46.1 µM), hits mostly cytotoxic. 400,000 compounds, 3.4% hits; note: potency is the fitted concentration of half-maximal effect; nearly all actives have a fitted effect of over 60% in size
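Drug-selected KB-V1 cells, grown in DMEM lacking phenol red with 10% FBS, receive compound titrations; after three days at 37 degrees C, surviving cell ATP is quantified by CellTiter-Glo luminescence and responses normalized and curve-fitted.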
Starred values were filed as active, the others as inactive; i = inactive; ? = inconclusive; . = not tested or not shown; [ ] = dose if it differs, or a comment. Unless noted, calls come from the whole dose curve; as a rule, active = well fitted curve in the direction sought with a large enough effect; inconclusive = small, poorly fitted or top-dose-only effect, or another doubt; inactive = no such curve, though single readings can be large; an effect the other way counts as inactive or inconclusive. Unless noted, % is set by controls: 0 for no effect and ±100 for the full control effect.

SMILES | HT1080-NT tox | KB-3-1 cytotox | HT1080 IDH1KD tx | IL1B secr inh | KB-V1 cytotox
Cc1cc(C)n2nc(SCC(=O)Nc3ccccc3)nc2n1 | 2.5% | i | 10.3% | -14.3 | ?
COC(=O)CNC(=O)c1cc(-c2ccncc2)nc2c(C)c(Cl)ccc12 | -22.0% | i | -13.9% | -99.7* | i
O=C(Cn1nc(C(F)(F)F)c2c1CCC2)N1CCN(c2ccccc2)CC1 | 9.5% | i | 8.9% | -8.1 | 16.4µM*
Cc1cccc(C)c1NC(=O)C(CCc1ccccc1)N1CCC(c2ccccc2)CC1 (stereo not drawn) | 4.5% | ? | -0.7% | 2.4 | ?
COc1ccccc1NS(=O)(=O)c1cc(C(=O)N2CC(C)CC(C)C2)ccc1C (stereo not drawn) | -7.4% | i | -13.0% | 6.6 | 2.31µM*
CN(Cc1ccc(Cl)s1)C(=O)CCl | 20.6µM* | ? | 8.2µM* | -106.5* | ?
COC(=O)C1=CN(c2ccc(F)cc2)C(N)=C(C#N)C1c1ccc(-c2ccccc2)cc1 (stereo not drawn) | 10.3µM* | ? | 10.3µM* | -17.9 | 16.4µM*
OC[C@H](O)[C@H](O)[C@@H](O)[C@@H](O)[C@@H]1SC(c2ccccc2)=NN1c1ccccc1 | -2.0% | i | -12.9% | -61.6* | i
Cc1c(N(C)S(=O)(=O)c2ccc(Cl)c(C(=O)N3CCC(C(N)=O)CC3)c2)c(=O)n(-c2ccccc2)n1C | 1.5% | i | 0.5% | 32.8 | i
COc1ccc(NC(=O)CN(C)CC(=O)NC(=O)NC2CCCCC2)cc1 | 2.8% | i | -4.6% | 5.1 | i
COc1cc(OC)cc(C(=O)NNC(=O)CCC(=O)c2cc(C)sc2C)c1 | 6.4% | i | 15.7% | 9.7 | i
COc1cccc(-c2cnc3c(NC=O)cc(-c4ccc(N(C)C)cc4)cn23)c1 | ? | ? | 18.4µM* | 19.5 | ?
CCOc1ccc(C(c2c(NC(=O)c3ccccc3)sc(C)c2C)N2CCN(C)CC2)cc1 (stereo not drawn) | ? | i | ? | -62.4* | i
CCOc1ccc(S(=O)(=O)NCc2cccs2)cc1 | 5.1% | i | -13.2% | 1.4 | i
COc1ccc(NC(=O)[C@@H]2CC=C[C@@H]3CCN(C4CC4)C(=O)[C@@H]32)cc1 | . | i | . | . | i
O=C(O)C1CCCCC1C(=O)NCCc1ccc(Cl)cc1 (stereo not drawn) | 20.7% | i | 21.9% | -63.3* | i
CCOC(=O)CC/C(=N\NC(N)=O)c1ccc(OC)c(Cl)c1 | 20.7% | i | 9.9% | -0.5 | 8.2µM*
O=C(Nc1cccc(NC(=O)c2ccc(Br)o2)c1)c1ccccc1 | -13.9% | i | -22.0% | ? | i
C=CCn1c(SCc2c(C)noc2C)nc2sc3c(c2c1=O)CCCC3 | -19.0%[9.24 µM] | 18.4µM* | ? | -20.6 | 23.1µM*
NC(=O)c1ccsc1NC(=O)c1cccs1 | -16.7% | i | -14.5% | -9.2 | i
N#Cc1ccc(C(=O)N2CCCCC2c2cc(C(=O)Nc3cccc(C#N)c3)no2)cc1 (stereo not drawn) | 14.1% | i | 3.4% | -29.7 | i
COc1ccccc1C(=O)Nc1ccc(Cc2ccncc2)cc1 | 10.2% | ? | 7.8% | 1.6 | 9.2µM*
O=C1/C(=C/c2cccc(O)c2)SC(=S)N1CC1CCCO1 (stereo not drawn) | -4.9% | i | -1.6% | ? | i
COc1ccccc1OCC(=O)NCCCN1CCOCC1 | 20.4% | i | 12.0% | -0.2 | i
C=CCn1c(SCC(=O)c2[nH]c(C)c(C(=O)OCC)c2C)nc2scc(-c3ccccc3)c2c1=O | -6.9% | i | 1.5% | 11.8 | i
SMILES | HT1080-NT tox | KB-3-1 cytotox | HT1080 IDH1KD tx | IL1B secr inh | KB-V1 cytotox
COc1ccccc1-c1nn2c(C(F)(F)F)nnc2s1 | 5.5% | ? | -5.5% | 26.3 | 7.31µM*
CC(=O)c1cccc(NC(=O)Nc2cnn(Cc3ccc(Cl)cc3Cl)c2)c1 | ? | ? | 14.1µM* | ? | 18.4µM*
COc1ccc(OC)c(C(C)NC(=O)c2ccc(Br)cc2)c1 (stereo not drawn) | 5.1% | i | 2.6% | 6.1 | 16.4µM*
Cc1ccc(NC(=S)Nc2cccc3cnccc23)cc1C | -0.6% | ? | -6.5% | -78.4* | ?
COc1ccc(C2CC(C(F)(F)F)n3nc(C(=O)NCCN4CCOCC4)cc3N2)cc1 (stereo not drawn) | -6.3% | i | 1.2% | 4.4 | i
CN1C(C(=O)NCc2ccc(OC(F)(F)F)cc2)CC2Cn3c(nc4cc5ccccc5cc43)C21 (stereo not drawn) | 5.4% | i | 0.3% | 31.2 | i
O=C(c1ccccc1Br)N(Cc1ccccc1)c1ccccc1 | -10.0% | i | -8.8% | -57.2* | i
Cc1cc(NC(=O)Nc2cccc([N+](=O)[O-])c2)no1 | 12.4% | i | 3.6% | -5.7 | i
CCOC(=O)N1CCC(NC(=O)c2ccc3c(c2)N=C(CC)c2cc(C)ccc2S3)CC1 | ? | 7.31µM* | 5.8µM* | 28.3 | ?
Cc1ccc2nc(SCC(=O)c3ccc4c(c3)OCO4)[nH]c2c1 | 3.0% | i | 0.0% | 23.5 | i
COC(=O)c1ccc(NS(=O)(=O)c2cc(-c3cc(C)no3)ccc2OC)cc1 | . | 5.8µM* | . | 35.2 | ?
Cc1ccc(C)c(OCCCn2c(-c3ccc(Cl)cc3)nc3ccccc3c2=O)c1 | . | i | . | . | ?
CN1CCN(Cc2nc3ccccc3c(=O)n2Cc2nc(-c3cccc([N+](=O)[O-])c3)cs2)CC1 | 14.6µM* | i | 23.1µM* | -78.3* | i
O=C(CSc1nnc2c(n1)[nH]c1ccccc12)Nc1nncs1 | 1.7% | i | -11.9% | 20.5 | i
O=C(CCS(=O)(=O)Cc1ccccc1)NCCc1ccccc1 | -0.9% | i | 9.9% | -0.7 | i
COc1ccc(Cl)cc1C(=O)Nc1ccc(NC(C)=O)cc1 | 0.1% | i | -1.5% | -14.2 | i
C[C@H](O)[C@@H]1C(=O)N2CCc3c([nH]c4ccccc34)[C@@H]2C[C@@H]1N(C)C(=O)c1cc(Cl)cc(Cl)c1 | -10.0% | i | ? | -20.7 | i
Cc1cc(C)n(CCCN2CCC(C(=O)Nc3cccc(-c4cccc(F)c4)c3)CC2)n1 | -3.7% | . | -0.1% | -65.4* | .
O=[N+]([O-])c1ccc(-c2nc(Nc3cccc(O)c3)c3ccccc3n2)cc1 | ? | i | ? | -69.9* | ?
CCCCn1nnnc1C(c1cc2ccccc2o1)N(CCN(C)C)Cc1ccccc1 (stereo not drawn) | 18.4µM* | ? | 20.6µM* | ? | i
Cc1ccc(NC(=O)Cn2nnc(-c3ccccc3NC(=O)c3cccs3)n2)cc1 | 1.16µM* | 1.03µM* | 1.16µM* | 9.4 | 1.3µM*
CCCN(CC(=O)Nc1cc(Cl)ccc1Cl)C(=O)c1ccc(N2CCCC2=O)cc1 | 0.2% | ? | -2.4% | 1.6 | 7.31µM*
COc1cccc(C(=O)NCCS(=O)(=O)N2CCC(C)CC2)c1 | 16.8% | i | 8.0% | -4.3 | 23.1µM*
COc1ccccc1NC(=O)N(C)C[C@@H]1OCc2cnnn2CCCC(=O)N([C@H](C)CO)C[C@H]1C | -1.9% | i | 10.1% | 16.1 | i

Assay outcomes: PubChem BioAssay, National Center for Advancing Translational Sciences (NCATS)
